Screens deposited in PubChem BioAssay by National Center for Advancing Translational Sciences (NCATS).
Sampled rows, rich in hits. Any-hit rate of the full collection: about 10%.
PNC inhibitor – blocks assembly of the perinucleolar compartment | PC3M PTB-GFP, PNC prevalence imaging, 16 h; stronger effect = lower value | activity change (PNC), negative = inhibition, % at 10 µM | actives 3.1% (n = 140,000) | AID 2417;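 active = readout at or below -70, meaning at least 70% loss of cells showing the perinucleolar compartment, a nuclear body marking cancer cells; inconclusive = readout between -30 and a set limit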;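 also: plate controls were DMSO wells for no effect and camptothecin positive control wells for full effect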
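Read-out is percentage of cells bearing a perinucleolar compartment, from automated 20x imaging of fixed, Hoechst-stained PC3M PTB-GFP cells. Cells were seeded 4 h, then exposed 16 h to compound (23 nl of library stock) in duplicate plates.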
GLA spleen mod – alpha-galactosidase A (human) modulation | P06280 | human spleen homogenate, 4MU-alpha-Gal fluorescence, 40 min | actives 0.008% (n = 240,000) | Potency, µM (titrated, usually from 80 µM), inactives show at the highest dose activity change, negative = inhibition, actives largely listed as inhibitors;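 also: potency is read from the fitted curve at half-maximal effect; 0% = enzyme with vehicle and -100% = no enzyme basal signal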
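Fluorogenic readout (Ex 365/Em 440 nm) of 4-methylumbelliferone released from 1 mM 4-MU-alpha-galactoside by spleen homogenate, 40 min at 37C, pH 5.0. Data normalized to no-enzyme and enzyme controls; Hill-equation AC50 from compound titrations.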
ALOX12 inhib – blocks human 12-lipoxygenase activity | P18054 | purified 12-hLO, xylenol orange hydroperoxide absorbance | Potency, µM (series often up to 57.1 µM), inactives show top-dose activity change, negative = inhibition, most hits filed as inhibitors | actives 0.12% (n = 150,000) | AID 1452; also: potency is read from the fitted curve at half-maximal effect; nearly all actives have a fitted effect of over 55% in size
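Purified human 12hLO (150 nM), preincubated 15 min with compound, then 40 uM arachidonic acid for 30 min, room temperature, Hepes pH 7.0 with 0.01% Triton X-100. Hydroperoxide detected by ferrous iron/xylenol orange; 573/405 nm absorbance ratio gives reaction progress.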
GLA inh pH 4.5 – inhibitors of human alpha-galactosidase A at pH 4.5. activity change, negative = inhibition, % at 105 µM. P06280. purified enzyme, 4-MU-alpha-Gal fluorescence, pH 4.5. 230,000 tested, under 10 active;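 also: 0% = full activity with enzyme and -100% = basal without enzyme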
Target sequence (P06280 whole entry, looked up): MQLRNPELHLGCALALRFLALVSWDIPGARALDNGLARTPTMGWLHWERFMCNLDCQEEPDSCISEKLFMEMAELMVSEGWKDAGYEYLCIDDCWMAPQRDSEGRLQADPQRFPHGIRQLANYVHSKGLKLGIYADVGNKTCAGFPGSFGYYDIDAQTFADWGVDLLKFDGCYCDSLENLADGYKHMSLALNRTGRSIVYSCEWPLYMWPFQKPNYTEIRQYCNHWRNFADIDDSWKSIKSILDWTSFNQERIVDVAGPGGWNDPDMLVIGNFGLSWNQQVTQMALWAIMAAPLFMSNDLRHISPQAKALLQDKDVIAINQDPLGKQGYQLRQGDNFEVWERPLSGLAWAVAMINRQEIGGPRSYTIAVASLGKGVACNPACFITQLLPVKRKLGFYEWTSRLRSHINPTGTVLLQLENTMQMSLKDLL
HPGD block – HPGD (human) dehydrogenase inhibition; P15428; purified HPGD, NADH fluorescence kinetic, PGE2 substrate; Potency, µM, inactives show at the highest dose activity change, negative = inhibition, usual class: inhibitors; actives 4.3% (n = 150,000); active = well fitted inhibition curve with a large enough effect, not every such curve was filed as active; inconclusive = small, poorly fitted or top-dose-only effect, or another doubt; inactive = no such curve, though single readings can be large or run the other way; also: potency is read from the fitted curve at half-maximal effect
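NADH formation kinetics: reaction with 30 uM PGE2 and 1 mM NAD+ (final), 20 nM enzyme, Tris-HCl pH 8 with Tween 20, after 15 min compound preincubation at room temperature. Fluorescence change, last versus first of five reads.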
ALDH1A1 block – blocks purified human ALDH1A1 activity. Potency, µM (doses to about 75.3 µM), for the others: at the top dose activity, negative = inhibition, actives largely listed as inhibitors. actives 7.3% (n = 220,000). Purified ALDH1A1, NADH fluorescence, propionaldehyde substrate. AID 1030; active = well fitted inhibition curve with a large enough effect, not every such curve was filed as active; inconclusive = small, poorly fitted or top-dose-only effect, or another doubt; inactive = no such curve, though single readings can be large or run the other way;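 also: potency is read from the fitted curve at half-maximal effect; plate controls were no enzyme wells and a reference inhibitor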
Numbers without * were called inactive; ? = inconclusive; . = not tested or not shown; [ ] = another dose, or the depositor's remark. Unless noted, calls follow the shape of the dose curve; as a rule, active = well fitted curve in the direction sought with a large enough effect; inconclusive = small, poorly fitted or top-dose-only effect, or another doubt; inactive = no such curve, though single readings can be large; an effect the other way counts as inactive or inconclusive. Unless noted, % is scaled to controls: 0 for no effect and ±100 for the full control effect.

SMILES	PNC inhibitor	GLA spleen mod	ALOX12 inhib	GLA inh pH 4.5	HPGD block	ALDH1A1 block
CCOC(=O)c1[nH]c(C)c(C(=O)NC2CCCC2)c1C	9	1%	6%	-4	18µM*	2%
CCC12C=C(/C=C/c3ccccc3)C(CC)(C1)C(c1ccccc1)CC2=O (stereo not given)	.	-1%[17.5 µM]	.	.	.	11%[13.5 µM]
O=C(CN1CCCCC1)N1N=C(c2cccs2)CC1c1cccs1 (stereo not given)	.	5%	.	4	.	?
CO[C@@H]1COC(=O)[C@H]2CCCN2C(=O)[C@@H](C)COC(=O)CCC[C@H]1C	.	2%[17.5 µM]	.	.	.	10%[13.5 µM]
C/C(=N\NS(=O)(=O)c1ccc([N+](=O)[O-])cc1)c1cccs1	.	-3%	.	9	.	1%
Cc1sc2nc(C3CC3)nc(SCC(=O)NCc3ccco3)c2c1C	-17	-5%	-12%	0	-17%	?
CCn1c(SCC(=O)c2ccccc2)nnc1-c1cc2cc(Br)ccc2o1	13	-10%	-1%	7	-21%	?
Cc1csc2c(NCCCN3CCOCC3)ncnc12	.	0%	.	-3	.	12%
COc1ccc(C(=O)NCCN2C(=O)S/C(=C\c3cccnc3)C2=O)c(OC)c1OC	-9	-15%	-4%	7	-17%	6%
CN1CCN(NC(=S)NC2CCCC2)CC1	.	7%	.	1	.	1%
Cc1cnc(C(=O)OCC(=O)NC23CC4CC(CC(C4)C2)C3)cn1	15	-10%	-3%	16	0%	25µM*
O=c1[nH]c(C2CCCN(S(=O)(=O)c3ccccc3)C2)nc2c1nnn2Cc1ccccc1 (stereo not given)	?	-11%	-9%	-1	14µM*	10µM*
COC(=O)c1ccc(NC(=O)c2ccccc2NS(C)(=O)=O)cc1	-104*	-3%	7%	0	-12%	-2%
COc1ccc2c(c1)c1nnc(SCC(=O)N3CCCCC3C)nc1n2C (stereo not given)	-17	-6%	-5%	-1	16µM*	?
c1ccc(CN2CCN(c3nc4ccccc4n4cnnc34)CC2)cc1	18	6%	11%	1	14µM*	-14%
COc1cccc(CN(C)CC(=O)Nc2ccccc2C(C)C)c1	.	1%	.	-17	.	20µM*
N#CCCSc1ccccc1NC(=O)c1ccc(S(=O)(=O)N2CCCC2)cc1	?	1%	-3%	5	11µM*	2.5µM*
CCn1c(=NC(=O)C2COc3ccccc3O2)sc2c(OC)ccc(OC)c21 (stereo not given)	.	3%	.	-4	.	.
O=C1OCCN1C(=O)[C@H]1[C@H](c2ccc([N+](=O)[O-])cc2)C(c2ccc(F)cc2)=NN1c1ccc(Br)cc1	.	-10%	-4%[0.00818 µM]	-14	-14%	7%[50.4 µM]
O=C(/C=C/c1ccc([N+](=O)[O-])cc1)N1CCN(S(=O)(=O)c2cccs2)CC1	.	-15%	.	1	.	17%
C/C(Cl)=C/CSc1nc2c(c(=O)[nH]c(=O)n2C)n1C(C)C	24	1%	-5%	7	-12%	?
CN1CCN(C2CCCCCC2)CC1	-119*	-5%	1%	4	-4%	11%
Cc1cccc(C)c1NC(=O)CSc1nc(-c2ccco2)cc(C(F)(F)F)n1	?	-3%	5%	8	-12%	2%
Cc1ccnc(N2CCC(C(=O)NNC(=O)COc3cccc4ccccc34)CC2)n1	-29	-2%	-2%	-2	-24%	?
C/C(=N\NC(=O)CSc1nc2ccccc2o1)c1ccc(O)cc1	.	-11%	.	-21	.	24µM*
CC(C)C[C@@H](CC(=O)N[C@@H](CCCN)CC(=O)N[C@@H]1CCCC[C@H]1C(=O)N[C@H](CC(=O)N[C@@H](CCC(=O)O)CC(=O)O)CC(C)C)NC(=O)[C@@H]1CNCC[C@H]1N	.	12%	-2%	-2	-8%	?
COc1ccc(S(=O)(=O)NCCSCc2cccs2)cc1	5	-2%	0%	1	-3%	1µM*
O=C(c1ccc(CNc2c(N3CCOCC3)c(=O)c2=O)cc1)N1CC=C(c2ccccc2)CC1	-18	5%	-1%	8	25µM*	-6%
